# Reference: PubChem BioAssay AID602468 (The Scripps Research Institute Molecular Screening Center, 2012)
# The source made the active and inactive calls. How the calls were made is not given here.
# Test system: Neuro-2A
# Assay: cysteine-reactive anti-target inhibition count, late-stage follow-up, selectivity assay for PME-1 inhibitor project, gel-based competitive ABPP, fluorescence, MBM, Neuro-2A (AID 602468)
# Conditions: MBM or Neuro-2A, in situ; series mostly up to 0.25 µM
smiles,measurement,value
CC[C@@]1(c2ccc(C)cc2)C(=O)N(C(=O)OC(C)C)N1C(=O)OC(C)C,outcome,inactive
